This excerpt belongs to a sample that is enriched for hits.
ID4 binder – ID4 (human) binding; AID 624137; small molecule microarray, Flag-ID4 binding, fluorescence F/B; P47928; calls only; hit rate 1.2% among 31,000; call rule not given here;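 further: a binder raises fluorescence above local background on the spot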
STK33 inh – blocks human STK33 kinase activity | Q9BYT3 | ADP-Glo luminescence, MBP substrate | inhibition, % at 12.5 µM | hit rate 0.44% among 27,000 | AID 2322; in the data active means inhibition above about 20%
Target sequence (Q9BYT3 whole entry, looked up): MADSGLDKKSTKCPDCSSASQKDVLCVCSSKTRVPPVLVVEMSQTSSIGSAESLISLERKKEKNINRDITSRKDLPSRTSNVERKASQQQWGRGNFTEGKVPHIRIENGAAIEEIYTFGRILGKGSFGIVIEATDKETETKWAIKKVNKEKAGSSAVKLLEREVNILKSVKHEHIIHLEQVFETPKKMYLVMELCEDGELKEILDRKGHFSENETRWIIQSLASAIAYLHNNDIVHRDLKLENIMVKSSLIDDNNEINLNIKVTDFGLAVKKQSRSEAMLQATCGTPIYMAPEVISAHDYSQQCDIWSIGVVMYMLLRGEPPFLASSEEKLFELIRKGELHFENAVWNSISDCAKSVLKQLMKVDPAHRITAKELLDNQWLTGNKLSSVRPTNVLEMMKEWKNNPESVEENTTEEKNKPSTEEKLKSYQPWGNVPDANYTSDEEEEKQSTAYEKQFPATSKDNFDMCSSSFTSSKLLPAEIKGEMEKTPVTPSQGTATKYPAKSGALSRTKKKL
Hits are given with their value; . = inactive; ? = inconclusive; / = no result shown; + = active, no number.

SMILES | ID4 binder | STK33 inh
C[C@@H]1CN([C@H](C)CO)C(=O)c2cccc(NS(C)(=O)=O)c2O[C@H]1CN(C)C(=O)Nc1ccccc1 | . | /
CCn1c(SCC(=O)Nc2ccc(C(=O)O)cc2)nnc1-c1ccc(C)cc1 | . | .
C[C@@H]1CN([C@H](C)CO)C(=O)CCCn2nncc2CO[C@@H]1CN(C)C(=O)Nc1cccc(Oc2ccccn2)c1 | / | .
CCOC(=O)c1c(NC(=O)CSc2ncn[nH]2)sc2c1CCCC2 | . | .
COc1cc2ncnc(Nc3ccc(Cl)cc3F)c2cc1OC | . | 26
NS(=O)(=O)c1ccc(NC(=O)CN2CCN(Cc3ccccc3)CC2)cc1 | + | .
COC(=O)c1c2oc(c1C(=O)OC)C(=O)N[C@@H](Cc1ccccc1)Cn1cc(nn1)CNC(=O)[C@H](Cc1ccccc1)NC(=O)N[C@@H](CO)CC2 | . | /
Cc1cc(=O)oc2cc(NC(=S)NCc3cccnc3)ccc12 | + | .
COc1ccc(-c2cc(=O)[nH]c(SCC(=O)Nc3cccc(Cl)c3C)n2)cc1 | . | .
COc1ccc(CN(C)C[C@@H]2Oc3ccc(NC(=O)Nc4ccc5c(c4)OCO5)cc3CC(=O)N([C@@H](C)CO)C[C@H]2C)cc1 | + | /
CN1C2=C(C(=O)CC(C)(C)C2)C(c2ccccc2OCC(=O)Nc2ccc(F)cc2)C2=C1CC(C)(C)CC2=O | . | .
O=C1O[C@@H](c2ccccc2)[C@@H](c2ccccc2)N2[C@@H](c3ccc(OCCO)cc3)[C@]3(C(=O)Nc4ccc(C#CC5=CCCCC5)cc43)[C@@H](C(=O)N3CCN(c4ncccn4)CC3)[C@H]12 | . | .
COC(=O)c1ccccc1NC(=O)CC(O)(C(F)(F)F)C(F)(F)F | . | .
C=CCNC(=O)[C@@H]1[C@H]2C(=O)O[C@H](c3ccccc3)[C@H](c3ccccc3)N2[C@H](c2ccc(OCCO)cc2)[C@@]12C(=O)Nc1ccc(C#CCNC(N)=O)cc12 | . | 20
COC(=O)c1cc(OC)c(OC)cc1NC(=S)N1CCC(C(N)=O)(N2CCCCC2)CC1 | + | .
O=C1O[C@H](c2ccccc2)[C@H](c2ccccc2)N2[C@H]1[C@@H](C(=O)N1CCCCCCC1)[C@]1(C(=O)Nc3ccc(C#CC4(O)CCCCCC4)cc31)[C@H]2c1ccccc1OCCO | . | 21
C[C@@H]1CN([C@H](C)CO)C(=O)c2cc(-c3cccnc3)cnc2O[C@H]1CN(C)C | . | /
C[C@H]1CN([C@@H](C)CO)C(=O)c2cc(NC(=O)C3CC3)ccc2O[C@H]1CN(C)Cc1ccc(C(F)(F)F)cc1 | . | .
COC(=O)c1ccc(CSc2n[nH]c(-c3ccccc3OC)n2)o1 | . | .
Cc1nnc(SCC(=O)Nc2ccc([N+](=O)[O-])cc2O)s1 | . | .
CC(=O)c1ccc(-n2c(CCC(=O)O)ccc2-c2ccc(F)cc2)cc1 | . | .
C[C@@H]1CN([C@@H](C)CO)C(=O)c2cc(-c3ccncc3)cnc2O[C@H]1CN(C)Cc1ccc(Oc2ccccc2)cc1 | + | /
O=C(C[C@H]1CC[C@H](NC(=O)CC2CC2)[C@H](CO)O1)NCc1ccc(Cl)cc1 | . | /
COc1ccc(CN(C)C[C@@H]2Oc3ccc(NC(=O)Cc4cn(C)c5ccccc45)cc3CC(=O)N([C@@H](C)CO)C[C@H]2C)cc1 | + | /
COc1ccc(-c2cc(C)nc(SCC(=O)Nc3cccc(Cl)c3Cl)n2)cc1 | + | .
SMILES | ID4 binder | STK33 inh
O=C(CSc1ncccn1)Nc1ccc(Cl)cc1Cl | . | .
C[C@H](CO)N1C[C@H](C)[C@H](CN(C)C(=O)NC2CCCCC2)Oc2ncc(-c3ccc(F)cc3)cc2C1=O | / | .
O=C(Nc1ccc(S(=O)(=O)NCC2CCCO2)cc1)C1CCCO1 (configuration not stated) | . | .
O=C(Nc1ccc(I)cc1C(=O)NCCN1CCOCC1)c1ccco1 | . | .
COC(=O)Nc1nc2ccc(C(=O)c3ccccc3)cc2[nH]1 | / | .
Cc1cc(Cl)c(S(=O)(=O)N2CCCCC2)cc1OCC(N)=O | . | .
O=C(NCc1ccccn1)Nc1ccc(F)cc1F | . | .
COc1cc2c(cc1NC(=O)CN(C)S(=O)(=O)c1ccc(C)cc1)oc1ccccc12 | . | .
CC(C)NC(=O)Nc1ccc2c(c1)C(=O)N([C@@H](C)CO)C[C@@H](C)[C@@H](CN(C)Cc1ccc(C(=O)O)cc1)OCCCC[C@@H](C)O2 | . | /
NC(=O)c1c(NC(=O)CSc2ncn[nH]2)sc2c1CCC2 | + | .
Cc1cc(C)nc(NS(=O)(=O)c2ccc(NC(=O)c3ccc(C(=O)c4ccccc4)cc3)cc2)n1 | + | .
C=C(C(=O)O)C(CCCCC(C)O)C(=O)O (configuration not stated) | . | .
CCn1c(SCC(=O)N2c3ccccc3Sc3ccccc32)nnc1-c1cccc(Cl)c1 | . | ?
CC(C(=O)Oc1cccc2cccnc12)N1C(=O)c2ccccc2C1=O (configuration not stated) | . | .
O=C(Nc1cccc(O)c1)c1cc(S(=O)(=O)N2CCOCC2)ccc1Cl | . | .
O=c1[nH]c2ccccc2c2ccccc12 | . | 31.5
NC(=O)c1c(NC(=O)C2CC(=O)N(c3ccccc3)C2)sc2c1CCCC2 (configuration not stated) | + | .
O=C(Nc1ccccc1)N[C@H](Cc1ccccc1)Cn1cc(CN2C(=O)COC[C@H]2c2ccccc2)nn1 | + | /
COc1ccc(NC(=O)Nc2ccc3c(c2)CC(=O)N([C@@H](C)CO)C[C@H](C)[C@H](CN(C)Cc2ccc4c(c2)OCO4)O3)cc1 | / | .
Cc1cc(C)nc(NS(=O)(=O)c2ccc(NC(=O)c3ccc(-c4ccccc4)cc3)cc2)n1 | . | .
C[C@@H]1CN([C@H](C)CO)C(=O)c2cc(C3=CCCC3)cnc2O[C@H]1CN(C)C(=O)Cc1ccncc1 | + | /
COc1c(N2CCNC(C)C2)c(F)cc2c(=O)c(C(=O)O)cn(C3CC3)c12 (configuration not stated) | + | .
C[C@@H]1CN([C@H](C)CO)C(=O)c2cc(-c3cccc(F)c3)cnc2O[C@@H]1CN(C)C(=O)C1CCOCC1 | . | /
O=C(Nc1ccc(Cl)cc1Cl)NC(Cc1ccc(O)cc1)C(=O)O (configuration not stated) | + | .
Cc1cc(C)nc(NS(=O)(=O)c2ccc(Nc3nc(-c4ccc(F)cc4)cs3)cc2)n1 | . | .

Assay outcomes as filed in PubChem.
